Pin1 inhibitor – human Pin1 inhibition; AID 504891; Potency, µM (titrated, usually from 115 µM), hits mostly inhibitors; Q13526; Pin1 FP peptide displacement, HiFluor488, 10 min; hit rate 0.009% among 390,000; active = well fitted inhibition curve with a large enough effect in the polarisation, with a control signal flat, not every such curve was filed as active; inconclusive = small, poorly fitted or top-dose-only effect, or effect the other way, or a change in a side signal; inactive = no such curve, though single readings can be large or run the other way; the % refers to the polarisation
Target sequence (Q13526 whole entry, looked up): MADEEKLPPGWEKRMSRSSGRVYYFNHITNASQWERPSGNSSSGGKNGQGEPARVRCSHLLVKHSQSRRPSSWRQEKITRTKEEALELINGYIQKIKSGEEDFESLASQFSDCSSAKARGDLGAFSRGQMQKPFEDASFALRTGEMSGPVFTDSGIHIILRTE
PI5P4Ka inh – blocks human PI5P4K alpha kinase activity. P48426. PI5P4Kalpha enzyme, ADP-Glo luminescence, 60 min; active compounds read low. max response, %. hit rate 1.2% among 330,000. AID 652105; active = max response of -50% or lower; inconclusive = between -30% and -50%; inactive = -30% or higher; note: value at the top dose of about 77 µM
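PI5P4Kalpha ADP-Glo assay; 5 microM ATP final; 60 min RT reaction; HEPES pH 7.4/EGTA/CHAPS, 5% DMSO; controls lacking substrate or enzyme; luminescent end-point.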
WRN inhibitor – WRN helicase (human) inhibition | hit rate 0.46% among 360,000 | Q14191 | WRN helicase unwinding, fluorescent forked duplex, kinetic | Potency, µM (doses to about 114 µM), usual class: inhibitors; note: nearly all actives have a fitted effect of over 55% in size
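Screening of the MLSMR collection measured strand separation of a quenched forked DNA duplex (100 nM) by 20 nM WRN with 2 mM ATP, all final. Compounds were preincubated with enzyme 15 min at room temperature.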
GRP78 ERSR act – ER stress response induction in glioma; hit rate 0.02% among 420,000; Potency, µM, actives largely listed as activators; U87-MG GRP78 promoter luciferase reporter, 16 h; note: series mostly up to about 76 µM; nearly all actives have a fitted effect of over 35% in size
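ERSR induction read as luciferase luminescence (Bright-Glo, 10 min at room temperature) in stably transfected human U87-MG glioma cells exposed to compounds for 16 h, using GRP78 as sensor.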
FEN1 inh – inhibitors of human flap endonuclease 1. AID 588795. Potency, µM (doses to about 114 µM), hits mostly inhibitors. Recombinant FEN1 flap cleavage, fluorescence, 15 min. hit rate 0.35% among 390,000. P39748; note: nearly all actives have a fitted effect of over 65% in size
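With each library titrated from low to high concentration, compounds met 10 nM FEN1 for 15 min at room temperature before 50 nM substrate was added; readings at 0 and 15 min fed four-parameter Hill curve fits.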
PGK inhibitor – T. brucei PGK inhibition | P07378 | PGK/GAPDH coupled, Kinase-Glo luminescence, 60 min | Potency, µM (series often up to 57.5 µM), hits mostly inhibitors | hit rate 0.043% among 380,000 | AID 602233; note: nearly all actives have a fitted effect of over 60% in size
Target sequence (P07378 whole entry, looked up): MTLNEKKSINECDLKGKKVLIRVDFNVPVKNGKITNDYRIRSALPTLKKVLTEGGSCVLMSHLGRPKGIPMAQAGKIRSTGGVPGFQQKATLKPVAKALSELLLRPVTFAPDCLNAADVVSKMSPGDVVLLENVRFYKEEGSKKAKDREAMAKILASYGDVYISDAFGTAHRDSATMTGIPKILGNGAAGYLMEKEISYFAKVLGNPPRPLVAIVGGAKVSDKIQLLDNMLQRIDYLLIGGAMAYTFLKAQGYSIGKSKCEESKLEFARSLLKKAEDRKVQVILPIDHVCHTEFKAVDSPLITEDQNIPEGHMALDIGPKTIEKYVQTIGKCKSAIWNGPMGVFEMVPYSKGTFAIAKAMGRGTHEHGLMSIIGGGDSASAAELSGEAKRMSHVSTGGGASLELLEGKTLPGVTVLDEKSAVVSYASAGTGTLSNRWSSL
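Luminescent ATP detection (Kinase-Glo Plus) follows a 60-minute room-temperature incubation, with wells lacking PGK as controls. Buffer: 100 mM TEA (pH 7.6), 5 mM MgCl2, 0.01% Tween-20. Coupling enzyme GAPDH (100 nM final) supplies unstable 1,3-BPG in-well.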
Hits are given with their value; i = inactive; ? = inconclusive; nt = no result shown; [ ] = another dose, or the depositor's remark. The list is not random: actives were taken first. Their share in the collection is about 1.3%. Unless noted, calls come from the whole dose curve; as a rule, active = well fitted curve in the direction sought with a large enough effect; inconclusive = small, poorly fitted or top-dose-only effect, or another doubt; inactive = no such curve, though single readings can be large; an effect the other way counts as inactive or inconclusive.

SMILES | Pin1 inhibitor | PI5P4Ka inh | WRN inhibitor | GRP78 ERSR act | FEN1 inh | PGK inhibitor
Cc1cccc2c(N3CCCC3)nc(CNS(=O)(=O)c3ccc4ccccc4c3)nc12 | nt | nt | nt | i | nt | nt
COc1ccc2nc(SCC(=O)Nc3ccc(S(=O)(=O)N4CCCC4)cc3)c(C#N)cc2c1 | ? | nt | i | i | i | i
Cc1cc(N2C(=O)C(O)=C(C(=O)c3ccco3)C2c2cccc(Oc3ccccc3)c2)no1 (stereo not given) | ? | -68 | i | i | i | i
O=c1c(OC2OC(CO)C(O)C(O)C2O)c(-c2ccc(O)c(O)c2)oc2cc(O)cc(O)c12 (stereo not given) | i | i | i[11.6 µM] | i | ? | ?
COc1cc(C(=S)N2CCN(c3cccc(Cl)c3)CC2)ccc1O | i | ? | i | i | i | i
O=C(O)c1cc2ncc(-c3[nH]ncc3[N+](=O)[O-])cn2n1 | ? | -56 | ? | i | i | i
Cc1ccc(N)cc1O | i | i | i | i | i | i
CC(=O)Nc1ccc2c(O)cc(S(=O)(=O)O)cc2c1 | ? | i | i | i | ? | i
COc1cccc(C2c3c(ncn(-c4ccccc4C)c3=N)Oc3ccc4ccccc4c32)c1 (stereo not given) | i | nt | nt | nt | nt | nt
O=C(CNC(=O)c1cccc2ccccc12)OC(C(=O)Nc1cc(C(F)(F)F)ccc1Cl)c1ccccc1 (stereo not given) | i | nt | nt | nt | nt | nt
COc1ccc(C(=O)O/N=C(\N)c2ccccn2)cc1 | i | -71 | i | i | i | 11µM
N=C1C(c2nc(-c3cccc([N+](=O)[O-])c3)cs2)=C(O)CN1NC(=O)c1ccco1 | ? | -55 | ? | i | i | i
COC(=O)c1sc(-c2ccc(Cl)cc2)cc1NC(=O)CSCC(=O)O | i | -53 | i | i | i | i
CCOC(=O)C1=C(C)N(CCCC(=O)O)C(=O)NC1c1ccc2ccccc2c1 (stereo not given) | i | -75 | i | i | i | i
O=C1/C(=C\c2ccc(O)c(O)c2)C(c2ccccc2)=NN1c1ccccc1 | ? | -75 | ? | i | i | i
Cc1ccc(-c2nn(-c3ccccc3)cc2C2CC(c3cccs3)=NN2C(=O)CCCC(=O)O)cc1 (stereo not given) | ? | nt | ? | i | 50.1µM | ?
Cc1ccc(CN2CCOc3ccc(C(C)(O)COc4ccccc4)cc3C2)o1 (stereo not given) | nt | nt | nt | i | nt | nt
O=C(CNC(=O)c1cccc(F)c1)N/N=C/c1ccc(O)c([N+](=O)[O-])c1 | i | -72 | i | i | i | i
O=S(=O)(O)c1cc(O)c2c(N=Nc3ccc(Nc4ccccc4)c4c(S(=O)(=O)O)cccc34)cc(S(=O)(=O)O)cc2c1 | nt | nt | nt | i | nt | nt
CCn1c(-c2ccc(C)cc2)n[nH]c1=S | i | i | i | i | i | i
CC(=O)Oc1ccc(C(=O)O)cc1OC(C)=O | i | nt | i | i | i | nt
COC(=O)c1ccc(Cn2c(O)c(N=NC(N)=S)c3ccccc32)o1 | ? | -56.6 | i[11.6 µM] | i | i | i
Cn1c(-c2ccc(N)cc2)nc2ccccc21 | i | i | i | i | i | i
CN(C)C1(CN=Cc2cc(Cl)cc([N+](=O)[O-])c2O)CCCCC1 | i | -62 | i | i | i | i
CSc1nc(N(C)CCO)c2sc3nc(-c4ccco4)c4c(c3c2n1)CCC4 | nt | nt | 22.4µM | i | 44.7µM | ?
SMILES | Pin1 inhibitor | PI5P4Ka inh | WRN inhibitor | GRP78 ERSR act | FEN1 inh | PGK inhibitor
Nc1ccccc1Sc1ccc(C(=O)c2ccccc2C(=O)O)cc1[N+](=O)[O-] | i | -66.4 | i | i | i | i
CCOc1ccc(Nc2ccc(N)c(S(=O)(=O)O)c2)cc1 | nt | -59.8 | ? | i | i | ?
Cc1cc(/C=C2\SC(=S)NC2=O)cc(C)c1O | i | -76 | i[11.6 µM] | i | i | i
COc1cc(C)c(CN2CCOc3ccc(C(O)c4cccnc4)cc3C2)cc1C (stereo not given) | nt | nt | nt | i | nt | nt
CCCNc1ncc2c(=O)[nH][nH]c(=O)c2n1 | ? | -55 | i | i | i | i
O=S(=O)(c1ccc(Br)cc1)N1CCN(S(=O)(=O)c2ccc3c(c2)OCCO3)CC1 | i | nt | nt | nt | nt | nt
COc1cc(-c2ccc3ncnc(NCCc4cnc[nH]4)c3c2)cc(OC)c1OC | i | nt | nt | nt | nt | nt
C/C(=N\NC(=O)c1cccc(N/N=C(\C)c2ccco2)c1)c1ccco1 | ? | -85.6 | i[11.6 µM] | i | i | i
COC1=C(N)C(=O)c2nc(-c3nc(C(=O)O)c(C)c(-c4ccc(OC)c(OC)c4O)c3N)ccc2C1=O | ? | i | ? | i | 4µM | ?
C=CCNS(=O)(=O)c1cccc2cc(C(=O)O)c(O)cc12 | ? | -57 | i | i | i | i
Cc1ccc(CC(=O)N2CCOCC2)cc1 | i | i | i | i | i | i
Cc1cccc(C)c1NC(=O)CSc1nnc(-c2ccco2)c(-c2ccco2)n1 | ? | -69.1 | 35.5µM | i | 79.4µM | ?
Cc1ccc(Cc2cnc(N3C(=N)SC(c4ccccc4)C3=O)s2)cc1 (stereo not given) | i | -72.7 | ? | i | i | i
NS(=O)(=O)c1ccc(O)c(N2C(=O)c3cccc4c(C(=O)O)ccc(c34)C2=O)c1 | i | i | i | i | i | i
Cc1cc(-c2ccnc(-n3ncc(C(=O)NCC4COCCO4)c3C3CC3)n2)c(C)s1 (stereo not given) | nt | nt | nt | i | nt | nt
O=C(CSc1ccc(-c2ccco2)nn1)c1ccc(F)cc1 | nt | -68.6 | 44.7µM | i | ? | i
Cc1cnc(SCc2ccccn2)nc1C1CCCN(C(=O)c2scc3c2CCCC3)C1 (stereo not given) | nt | nt | nt | i | nt | nt
Cn1ncc([N+](=O)[O-])c1C(=O)Nc1ccccc1C(=O)O | i | -52 | i | i | i | i
O=C(N/N=C/c1cc(Br)c(O)c(Br)c1O)c1cccnc1 | i | -59 | i | i | i | nt
O=c1cc(-c2cccnc2)oc2c1ccc1ccccc12 | i | i | i[11.6 µM] | i | 40µM | i
COc1cc(O)c(C=NN2C(=O)CSC2=S)c(OC)c1 | nt | -75.5 | i | i | nt | i
N/C(=N\OC(=O)Cc1cccs1)c1ccccc1 | i | -61 | i | i | i | i
O=C(c1ccco1)N1CCN(C(=O)c2cc(-c3ccccn3)nc3ccc(Cl)cc23)CC1 | i | -59 | i | i | i | i
CC(O)(COc1ccccc1)c1ccc2c(c1)CN(Cc1cccc3ncccc13)CCO2 (stereo not given) | nt | nt | nt | i | nt | nt
Cc1ccc(-c2csc3nc4c5ccccc5c(NCCCN(C)C)nn4c(=O)c23)cc1 | i | i | i | i | 20µM | i
COC(=O)CCC(=O)OC1(C)C(=O)C2=COC(c3ccc(OC)cc3)=CC2=C(Br)C1=O (stereo not given) | ? | -79 | ? | i | 35µM | 16µM
CSc1nc(NCCN(C)C)c2sc3nc(-c4ccco4)c4c(c3c2n1)CCC4 | i | i | i | i | ? | i
COCCN1CCN(C(=O)c2cnn(-c3nccc(-c4ccccc4OC)n3)c2-c2ccco2)CC1 | nt | nt | nt | i | nt | nt
O=C1c2ccccc2C(=O)c2[nH]c(=O)[nH]c21 | i | -69 | i[11.6 µM] | i | ? | i

High-throughput results deposited in PubChem by National Center for Advancing Translational Sciences (NCATS).
